# PubChem BioAssay AID431 (Sanford-Burnham Center for Chemical Genomics, 2006)
# Screen size: about 63,000 compounds; about 1,100 (1.7%) were called active. For the sample, actives were picked, then their nearest neighbours and some compounds at random. Measured potencies and affinities stand elsewhere. Unmarked numbers belong to inactive results.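 The calls were made as follows: active = compounds whose percent cytotoxicity in the single-dose primary screen, scaled between solvent and toxic-drug controls, exceeds 50; inactive = the rest.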
# Experiment: viability loss of HPDE-C7K cells – cell-based, fluorescence, HTS, primary screen (AID 431);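 also: 0% = DMSO solvent wells and 100% = doxorubicin-treated wells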
# Conditions: HPDE-C7K KRASV12 cells, Alamar Blue viability, 48 h; at 10 µM; active compounds read high
row,SMILES,cytotoxicity
1,COC(=O)c1ccccc1NC(=O)c1ccc(-c2ccccc2F)o1,90.9% (active)
2,COc1ccccc1C(c1nnnn1CS(=O)(=O)c1ccc(C)cc1)N1CCSCC1 (centres undefined),-16.2%
3,CNC(=O)C1C2C=CC3(O2)C1C(=O)N(C1CC1)C3C(=O)NCc1ccc(OC)cc1 (centres undefined),3.6%
4,Cc1ccc(C2CC(=O)Nc3cc4c(cc32)OCCO4)s1 (centres undefined),7.5%
5,CCCCN(CC)S(=O)(=O)c1ccc(C(=O)Nc2nnc(CSC)o2)cc1,8.9%
6,CC(=O)C(C(C)=O)c1c(Cl)c(O)c(O)c2c(C(=O)c3ccccc3)coc12,76.1% (active)
7,CCCCn1c(NC(C)=O)c(C#N)c2nc3ccccc3nc21,-0.1%
8,C=CCn1c(SCC(=O)NC(=O)NCc2ccco2)nc2sc(C)c(C)c2c1=O,4.8%
9,CCOC(=O)Cc1csc(NC(=O)CSc2ncnc3c2cnn3-c2ccccc2Cl)n1,50% (active)
10,COc1cc2c(cc1OC)C(c1cc(OC)c(OC)c(OC)c1)NCC2 (centres undefined),7.4%
11,CC(NS(=O)(=O)c1ccc(F)cc1)C(c1cccs1)N1CCN(C)CC1 (centres undefined),-12.3%
12,CCOC(=O)CC(=O)CSc1nc(N)c(C#N)c(-c2ccc(F)cc2)c1C#N,16.5%
13,O=C(NCc1ccoc1)c1ccc(NC(=O)c2ccccc2Cl)cc1,-12.8%
14,O=C(c1ccncc1)c1ccc(Br)cc1,1.4%
15,O=C(NCc1ccccc1)c1cccc(NC(=O)c2ccco2)c1,35.4%
16,COc1ccc2cc(CN(Cc3ccco3)Cc3nnnn3C3CCCCC3)c(=O)[nH]c2c1,22.4%
17,O=C(O)c1cc(NCc2c(F)cccc2Cl)ccc1N1CCOCC1,-14.3%
18,O=C1[C@@H]2Cc3ccccc3CN2C(=O)N1c1cccc(F)c1,-8.3%
19,Cc1ccc(-n2c(Cc3cccn3C)nnc2SCC(=O)Nc2nnc(C)s2)cc1,-0.8%
20,CCCCOc1ccc(/C(O)=C2/C(=O)C(=O)N(CCCOC)C2c2ccncc2)cc1C (centres undefined),-8.2%
21,O=C1c2[nH]nc(-c3ccccc3O)c2C(c2ccccc2)N1Cc1ccco1 (centres undefined),32.3%
22,Cc1nc2c(C(=O)O)cnn2c(C)c1Cc1ccccc1F,-2.2%
23,N#C/C(=C\c1ccco1)Sc1nc2ccccc2s1,43.6%
24,CC(C)(C)NC(=O)Cn1c(SCC(=O)N2CCCCCC2)nc2ccccc21,-0.2%

row,SMILES,cytotoxicity
1,CC(C)c1nc(SCc2ccccn2)c2c(=O)n(C)c(=O)n(C)c2n1,1.9%
2,COc1ccc(CNc2oc(-c3ccccc3)nc2C#N)cc1,3.8%
3,CCCCNS(=O)(=O)c1ccc2nc(SCC(=O)Nc3sccc3C#N)[nH]c2c1,80.6% (active)
4,O=C(CSc1ncn(-c2ccccc2)n1)Nc1nc2ccccc2s1,-3.6%
5,CCOC(=O)CSc1nc2ccsc2c(=O)n1C1CCN(C(=O)OCC)CC1,8%
6,Cc1occc1-c1nc(-c2ccccn2)no1,-13.5%
7,CCn1c(=O)c(C(=O)Nn2c(C)nc3ccccc3c2=O)c(O)c2ccccc21,17.6%
8,CCOc1ccc(/C(O)=C2\C(=O)C(=O)N(CCN(C)C)C2c2cc(OC)ccc2OC)cc1Cl (centres undefined),-1.7%
9,CCOC(=O)C1CCCN(c2nc3ccccc3nc2C(C#N)C(=O)OCC)C1 (centres undefined),12.9%
10,c1ccc(-n2nnnc2SCCCSc2nc3ccccc3s2)cc1,2%
11,COc1cccc(C2CC(c3ccc(C)cc3)Nc3nc(N)nn32)c1 (centres undefined),1.4%
12,O=C1NCCN1C(=O)C12CC3CC(CC(C3)C1)C2,-2.7%
13,COc1ccc(OC)c(S(=O)(=O)NCc2cccnc2)c1,-4.2%
14,O=c1cc(-c2ccccc2)[nH]c2ccccc12,46.8%
15,Cc1ccc(NC(=O)CSc2nccc(=O)[nH]2)c(S(=O)(=O)N2CCOCC2)c1,2.7%
16,C=CCOC(=O)C(C#N)c1nc2ccccc2nc1N1CCN(c2ccccc2OCC)CC1 (centres undefined),4.2%
17,CC1(C)CC(=O)c2cc(C(=O)N3CCN(CCO)CC3)c(=O)n(-c3ccc(Cl)cc3)c2C1,-8.4%
18,COC(=O)CSc1nnc(SCc2ccccc2)s1,-19.9%
19,Clc1ccc2[nH]c3c(NCC4CCCO4)ncnc3c2c1 (centres undefined),57.6% (active)
20,O=S(=O)(Nc1cccc(-c2nc3cccnc3s2)c1)c1ccc2c(c1)OCCO2,50.4% (active)
21,CCCCC(=O)Nc1nc(C)c(C(C)=O)s1,-0.2%
22,CC(C)(CSc1nncn1N)NS(=O)(=O)c1ccc(Cl)cc1,0%
23,Cc1ccc(C)c(S(=O)(=O)C(C#N)c2nc3ccccc3nc2N2CC(C)OC(C)C2)c1 (centres undefined),59.3% (active)
24,CC1(C)CC(=O)C2=C(C1)OC(=O)C2(NC(=O)c1cccs1)C(F)(F)F (centres undefined),-9.1%

row,SMILES,cytotoxicity
1,CCCc1cc(=O)[nH]c(SCC(=O)Nc2ccc(OC(F)F)cc2)n1,-7.3%
2,Cc1ccc2[nH]c3c(c2c1)CN(C(=O)CN1CCCc2ccccc21)CC3,54.4% (active)
3,COc1ccc2nc(NCc3ccccc3)[nH]c2c1,39.9%
4,C/C(=C\C(=O)c1ccc(C)cc1)Nc1cccc(O)c1,-15.4%
5,COc1cccc(NC(=O)COC(=O)c2cccnc2)c1,-8.8%
6,CC1Cc2ccccc2N1C(=O)CN1C(=O)NC(C)(c2ccc3c(c2)OCCO3)C1=O (centres undefined),1.8%
7,CCCCCCSC1=C(C#N)C(c2ccc(C)o2)CC(=O)N1 (centres undefined),-6.9%
8,O=C(CSc1nc2cc(Cl)ccc2s1)N1CCN(C(=O)c2ccco2)CC1,5.8%
9,Cc1csc2nc3ccccc3c(=O)n12,2.6%
10,NC(=O)C1CCN(C(=O)CN(c2cccc(C(F)(F)F)c2)S(=O)(=O)c2ccccc2)CC1,-1.4%
11,CCCOC(=O)CSC1=C(C#N)C(c2ccc3c(c2)OCO3)CC(=O)N1 (centres undefined),61.7% (active)
12,COC(=O)/C(=C1/Oc2cc(C)oc(=O)c2S1)C(F)(F)F,70.4% (active)
13,O=C(Nc1ccc(Nc2ccccc2)cc1)c1ccco1,66.8% (active)
14,NC(=O)c1cc2ccc(O)cc2oc1=NCc1ccccc1,4.1%
15,OCc1ccnc2c(O)cccc12,11.7%
16,Cc1ccc(C)c(Cn2c(=O)n(CCC(=O)NCc3ccco3)c(=O)c3ccccc32)c1,3%
17,Cc1nc(SCC(=O)Nc2ccc(C)c(F)c2)c2oc3ccccc3c2n1,24.5%
18,COc1ccc(C2C3=C(CCCC3=O)Nc3nc(SCc4ccccc4)nn32)cc1OC (centres undefined),-8.6%
19,CCCCN(CC)C(=O)c1ccc(Cl)c(Cl)c1,-3.6%
20,CN1CCN(c2nc(Nc3cccc(C(F)(F)F)c3)nc(N3CCOCC3)n2)CC1,52.3% (active)
21,COc1ccc(-c2oc3ncnc(NCCN4CCOCC4)c3c2-c2ccc(OC)cc2)cc1,4%
22,COc1ccc(N(CC(=O)Nc2cc(Cl)ccc2OC)S(=O)(=O)c2c(C)noc2C)cc1,77.1% (active)
23,O=c1[nH]c(C(F)(F)F)nc2ccccc12,-18.7%
24,Cc1ccc(C#N)c(SCc2cc3c(cc2Cl)OCO3)n1,2.4%

row,SMILES,cytotoxicity
1,N#C/C(=C(/O)CN1CCOCC1)c1nc2ccccc2s1,3%
2,CCCCN(CC)S(=O)(=O)c1ccc(C(=O)Nc2nnc(-c3ccccc3Cl)o2)cc1,58.3% (active)
3,O=C(Nc1sc2c(c1C(=O)O)CCCC2)c1cccs1,13.8%
4,N#C/C(=C\c1ccc(O)c(O)c1)S(=O)(=O)c1ccccc1,5.4%
5,O=C(NCc1ccco1)C(Cc1ccccc1)N1C(=O)c2ccccc2C1=O (centres undefined),-12.8%
6,COc1ccc(N=C2SC(CC(=O)Nc3ccc(OC)cc3OC)C(=O)N2C)cc1 (centres undefined),-10.8%
7,C=CCn1c(SCC(=O)Nc2ccc(C(=O)OCC)cc2)nnc1-c1cccs1,-6.9%
8,COC(=O)Cc1cc(=O)[nH]c(Nc2nc3ccccc3o2)n1,11.4%
9,COc1cccc(NC(=O)NCc2cccn2C)c1,-7%
10,Cc1cc(NC(=O)c2cc(-c3ccncc3)nc3c(C)cccc23)no1,68.1% (active)
11,O=C(c1cccc(COc2ccc(Cl)cc2Cl)c1)N1CCN(c2ccccn2)CC1,99% (active)
12,Cc1ccc(OCCN2CCN(C(=O)CCC(=O)Nc3nnc(C(C)C)s3)CC2)cc1,14.3%
13,CN(C)CCNc1nc(-c2ccco2)c2c(c1C#N)CC(C)(C)OC2,-0.3%
14,COc1ccc(OC)c(Nc2nc(-c3sc(N)nc3C)cs2)c1,37.6%
15,CCN(CC)c1ccc(NC(=O)c2cccc(C)c2OC)c(C)c1,2.9%
16,CCCCc1ccc(NC(=O)OC)cc1,-10.3%
17,Cc1cc(C)n(-c2nnc(C)n2/N=C/c2cc(Br)ccc2OCc2ccccc2)n1,65.2% (active)
18,Cc1c(NC(=O)c2ccc3c(c2)OCO3)cccc1-c1nc2ccccc2o1,-4.5%
19,O=C(CSc1nc(Nc2ccccc2)nc(N2CCOCC2)n1)Nc1ccc2c(c1)OCCO2,11.5%
20,O=C(NCc1ccco1)c1cccc(NC(=O)c2ccccc2)c1,33.2%
21,CCOc1ccccc1N1CCN(C(=O)Nc2cccc(Cl)c2)CC1,-2.1%
22,CC(C)(C#N)Nn1cnnc1,-13.8%
